Compounds with a hit are over-represented: about 13% of the library has one in this group of screens.
Pf growth 48h: P. falciparum growth inhibition at 48 hours (one generation); P. falciparum luciferase growth in erythrocytes, 48 h; Potency, µM (series often up to 28.7 µM), hits mostly inhibitors; 310,000 tested, 5.9% active
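A one-generation exposure of luciferase-tagged malaria parasites in RPMI 1640/Albumax erythrocyte culture, 37 C and 5% CO2. Inhibition is inferred from decreased luminescence after adding detection reagent.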
HCMV inh: inhibitors of human cytomegalovirus. HFF cells, HCMV-luciferase reporter, 72 h; active compounds read low. activity change, negative = inhibition, % at 57.5 µM. 410,000 tested, 4.5% active. AID 1259415; in the data active = activity change below about -60%; inconclusive = no clear call, values can overlap the other calls; inactive = above about -39%
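Compounds were evaluated in HFFs infected with an HCMV luciferase reporter virus (MOI 1 PFU/cell). Luciferase in lysates collected 72 h post infection served as the replication measure.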
HCV inh: inhibitors of hepatitis C virus infection; Potency, µM (top dose mostly 41.8 µM), actives largely listed as inhibitors; 340,000 tested, 3.4% active; AID 651820; Huh7.5.1 HCVcc-Cre infection, luciferase reporter, 44 h
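Cells seeded at 1,000/well and cultured 4 h, then compounds added followed by HCVcc-Cre virus (~0.5 moi). After 44 h further culture, luciferase substrate was added, plates held 15 min at room temperature, and luminescence read for 15 sec.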
Pf growth 96h: P. falciparum growth inhibition at 96 hours; P. falciparum luciferase reporter growth, 96 h; Potency, µM (titrated, usually from 28.7 µM), actives largely listed as inhibitors; 320,000 tested, 6.9% active; AID 504834
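Erythrocytes infected with luciferase-expressing P. falciparum were dispensed at 2% hematocrit and 0.05% parasitemia (final), then incubated with compounds 96 hours at 37 C in 5% CO2. Luminescence after detection reagent addition reported growth.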
Numbers stand for hits; 0 = inactive; ? = inconclusive; - = no result shown; [ ] = dose if it differs, or a comment. Unless noted, calls come from the whole dose curve; as a rule, active = well fitted inhibition curve with a large enough effect; inconclusive = small, poorly fitted or top-dose-only effect, or another doubt; inactive = no such curve, though single readings can be large or run the other way.

SMILES	Pf growth 48h	HCMV inh	HCV inh	Pf growth 96h
CC(=O)c1ccc(-n2c(SCC(=O)c3c[nH]c4ccccc34)nc3ccccc3c2=O)cc1	12µM	-88	?	?
O=[N+]([O-])c1ccc(Oc2cnc3ccccc3n2)cc1	0	-63	0	0
O=C(NC(c1ccccc1)C(Cl)(Cl)Cl)c1ccccc1 (configuration not stated)	?	0	0	0
COc1ccc(C(=O)N2CCN(Cc3ccc4c(c3)OCO4)CC2)cc1[N+](=O)[O-]	0	-83	?	0
Cc1c(Cl)ccc2sc(N3CCN(C(=O)CS(=O)(=O)c4ccccc4)CC3)nc12	-	0	-	-
COc1ccc(C2=NN(C(=S)Nc3ccccc3)C(c3ccccc3)C2)cc1 (configuration not stated)	15µM	0	0	0
Cc1oc(C(=O)O)cc1COc1ccc2c(C)cc(=O)oc2c1	0	0	0	2.08µM
COc1ccc(-n2c(SCc3ccc(C#N)cc3)nnc2-c2ccccn2)cc1	?	0	0	?
Cc1ccc(Cn2ccn(CC(=O)Nc3c(C)cc(C)cc3C)c(=O)c2=O)cc1	-	0	-	-
Cc1ccc(-c2nnc3ccc(SCC(=O)N4CCc5ccccc54)nn23)cc1	0	0	0	0
CSc1ccc(-c2nc(CN3CCCCC3c3cccnc3)c(C)o2)cc1 (configuration not stated)	8.3µM	0	0	0
CCc1nnc2c(Nc3cc(OC)c(Cl)cc3OC)nc3ccccc3n12	-	0	-	-
CCCS(=O)(=O)N1CC(=O)N(c2ccccc2F)C(C)(C(=O)NC2CCCCCC2)C1 (configuration not stated)	-	0	-	-
CCCCCOc1ccc(/C=C/C(=O)Nc2sc(C)c(C)c2C(=O)OCC)cc1OC	-	0	-	-
COc1ccc(NC(=O)c2ccco2)cc1NC(=O)c1ccc(OC(C)C)cc1	-	0	-	-
COc1ccc(CNCc2ccc(C(=O)O)s2)cc1	-	0	-	-
O=C(CSc1nnc(Nc2ccccc2F)s1)Nc1cccc(S(=O)(=O)N2CCCCC2)c1	0	0	13µM	?
Cc1ccc(Cl)cc1N1CCN(CCCNC(=O)c2nnc(Cc3cccc(Cl)c3)o2)CC1	-	-102	-	-
CCOc1ccc(N(CC(=O)NCc2ccc(C)cc2)S(=O)(=O)c2c(C)noc2C)cc1	-	0	-	-
CCN(CC)c1ccc(NC(=O)/C=C\c2ccccc2Cl)cc1	?	0	?	1.04µM
Cc1c(N2C(=O)CS/C2=N\N=C\c2ccc(Cl)cc2)c(=O)n(-c2ccccc2)n1C	0	0	-	0
COc1ccc(C(=O)OCn2nnc3ccccc3c2=O)cc1[N+](=O)[O-]	0	0	?	0
N#Cc1cccc(N=Cc2c(O)ccc3ccccc23)c1	0	-61	0	0
COCCn1c(CCC(=O)Nc2ccc(OC)c(OC)c2)nc2cccnc21	-	0	-	-
CNC(=S)N/N=C/c1cn(CCOc2ccc(OC)cc2)c2ccccc12	?	0	?	5.9µM
SMILES	Pf growth 48h	HCMV inh	HCV inh	Pf growth 96h
COc1cc(C(=O)NCC(c2ccc3c(c2)OCO3)N2CCOCC2)cc(OC)c1OC (configuration not stated)	-	0	-	-
COc1ccc(CNC(=O)C2CCC(CNc3c(N4CCCCC4)c(=O)c3=O)CC2)cc1 (configuration not stated)	?	0	0	0
CCCc1cc(NCc2ccccn2)n2nc(C)c(-c3ccccc3)c2n1	2.62µM	-94.6	?	13.1µM
NC(=O)C1(N2CCCCC2)CCN(C(=O)CSc2nc(C(F)(F)F)cc(=O)[nH]2)CC1	0	-65	0	-
Cc1nn(Cc2ccc(C(=O)Nc3ccccc3F)cc2)c(C)c1Cl	?	-61.8	0	?
C/C(CCc1ccc2c(c1)OCO2)=N\NC(=S)NC(C)C	?	0	0	?
COc1ccc(Nc2cc(O)c3ncccc3c2)cc1	0.47µM	-	-	0.41µM
Cc1cc(NC(=O)CSc2nc(-c3cccs3)cc(C(F)(F)F)n2)no1	?	?	?	1.85µM
OCCCNc1ncnc2[nH]ncc12	-	0	0	-
S=C1NC2(CCCCCC2)NN1c1ccccc1	-	0	-	-
CCC(C)C(NC(=O)c1ccccc1NC(=O)c1ccco1)C(=O)NNC(=O)c1ccncc1 (configuration not stated)	10µM	0	?	?
CC1=C(C(=O)OC2CCCC2)C(c2coc3ccccc3c2=O)C2=C(CC(C)(C)CC2=O)N1 (configuration not stated)	4.15µM	0	0	?
CC(C)Nc1nnc(SCC(=O)Nc2ccc3c(c2)C(=O)c2ccccc2C3=O)s1	0	0	?	?
COc1cc2cc(C(=O)N3CCN(Cc4ccc5c(c4)OCO5)CC3)[nH]c2cc1OC	?	-92	?	?
COc1ccccc1N1CCN(S(=O)(=O)c2ccc(-n3cnnn3)c(C)c2)CC1	0	0	0	1.65µM
Cn1nnnc1SCCNCc1ccccc1OCc1ccc(Cl)cc1	?	0	?	12µM
Cc1oc(-c2cccc(Cl)c2)nc1CN1CCCC(C(=O)N2CCN(c3ccc(F)cc3)CC2)C1 (configuration not stated)	-	0	-	-
COc1ccccc1NC(=O)CSc1oc(-c2ccccc2)nc1S(=O)(=O)c1ccc(C)cc1	-	0	-	-
CCOC(=O)Cc1csc(NC(=O)c2c(C)noc2C)n1	-	-99	0	-
Cc1ccc(C2=CC(=O)N(CCN)C2)cc1	-	0	-	-
CCOC(=O)c1[nH]c(CSc2nnc(-c3ccncc3)n2CCOC)c(C(=O)OCC)c1C	0	0	0	?
CCOC(=O)CN(C(=O)CN1CCC(n2nnc3cc(C)ccc32)CC1)c1ccccc1	-	0	0	5.22µM
Cc1cc(NCCCN2CCOCC2)n2nc(C)c(-c3ccccc3)c2n1	?	0	0	?
CCOc1ccc(OCC)c(NC(=O)c2ccc(CNc3c(N4CCCC4)c(=O)c3=O)cc2)c1	12µM	0	0	?
Cc1ccc2occ(CN3CC4CC(C3)c3cccc(=O)n3C4)c(=O)c2c1 (configuration not stated)	0	0	0	0
SMILES	Pf growth 48h	HCMV inh	HCV inh	Pf growth 96h
CCOC(=O)C(CC)Sc1nnc(COc2ccc(C)cc2)n1-c1ccccc1 (configuration not stated)	13µM	0	?	?
Cc1nc2c(c(C)c1CCC(=O)NCc1ccccc1)c(=O)n(C)c(=O)n2C	-	0	-	-
O=C(CN1CCN(Cc2ccc(F)cc2Cl)C1=O)NCCCN1CCOCC1	0	0	0	?
Cc1ccc(C(=O)NC(C(=O)Nc2ccccc2)c2ccccc2)cc1 (configuration not stated)	9.3µM	0	0	0
O=C1CC(c2ccco2)CC(O)=C1C=NCC1NCCc2ccccc21 (configuration not stated)	10µM	0	0	0
COc1ccc2c(c1)CC(C(=O)Nc1c(C)cc(C)cc1C)CO2 (configuration not stated)	-	0	-	-
O=C(NCc1cccnc1)c1ccc([N+](=O)[O-])o1	4.1µM	-85	?	?
CC(C)(C)NC(=O)c1ccc2c(c1)C1C3CCC(C3)C1C(c1ccccc1)N2 (configuration not stated)	?	?	0	0
COc1ccc(C(=O)Cn2nnc(-c3ccccc3NC(=O)C3CCCCC3)n2)cc1	11.7µM	0	0	-
CCOc1ccccc1OCCNC(C)Cc1ccc(OC)c(S(N)(=O)=O)c1 (configuration not stated)	-	0	-	-
COc1ccc(C(=O)Nc2ccccc2C(=O)N(Cc2ccco2)C(C(N)=O)C(C)C)cc1 (configuration not stated)	0	-76	0	0
